# Only some compounds are listed: those with a hit (about 2.7% of all), similar ones and a draw of the others.
# ALOX12 inh: inhibitors of human 12S-lipoxygenase ALOX12; P18054; purified 12hLO, xylenol orange hydroperoxide absorbance; Potency, µM (highest dose often 108 µM), usual class: inhibitors; hit rate 1.1% among 580,000
# Target sequence (P18054 whole entry, looked up): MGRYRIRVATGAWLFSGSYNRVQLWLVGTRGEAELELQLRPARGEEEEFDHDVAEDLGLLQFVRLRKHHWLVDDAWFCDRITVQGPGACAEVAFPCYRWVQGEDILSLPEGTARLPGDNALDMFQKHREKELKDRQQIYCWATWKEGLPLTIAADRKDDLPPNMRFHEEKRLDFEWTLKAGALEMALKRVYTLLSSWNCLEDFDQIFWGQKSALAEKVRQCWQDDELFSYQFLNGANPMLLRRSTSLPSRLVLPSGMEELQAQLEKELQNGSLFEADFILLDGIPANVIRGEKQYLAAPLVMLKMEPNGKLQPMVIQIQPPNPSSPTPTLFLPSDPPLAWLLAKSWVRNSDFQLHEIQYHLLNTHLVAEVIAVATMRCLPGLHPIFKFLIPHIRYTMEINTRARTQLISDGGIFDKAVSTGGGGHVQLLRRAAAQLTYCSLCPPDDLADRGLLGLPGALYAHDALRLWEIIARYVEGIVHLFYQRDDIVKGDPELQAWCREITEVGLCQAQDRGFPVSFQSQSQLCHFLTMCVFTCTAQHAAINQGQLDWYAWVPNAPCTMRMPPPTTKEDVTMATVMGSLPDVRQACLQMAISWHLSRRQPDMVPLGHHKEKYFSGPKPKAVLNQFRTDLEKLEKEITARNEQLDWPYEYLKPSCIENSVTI
#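 Purified human 12hLO at 150 nM in 25 mM Hepes, 0.01% Triton X-100, pH 7.0, preincubated 15 min at room temperature with compound. Reaction started with 40 uM arachidonic acid, 30 min at room temperature. Hydroperoxide measured by Fe-xylenol orange, 573/405 nm absorbance ratio.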
# mIDH1 inhibitor: human IDH1 R132H inhibition; hit rate 0.093% among 390,000; Potency, µM (titrated, usually from 76.6 µM), actives largely listed as inhibitors; IDH1-R132H enzyme, NADPH consumption, diaphorase/resazurin fluorescence; also: nearly all actives have a fitted effect of over 65% in size
#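 IDH1-R132H (0.5 ug/mL dispensed) in pH 7.5 Tris buffer was preincubated 30 min with compound, then given a substrate mix of 0.016 mM NADPH and 2 mM alpha-KG for 80 min at room temperature; remaining NADPH was read by diaphorase/resazurin fluorescence.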
# A549 viability: A549 cytotoxicity, counter-screen for Nrf2 inhibitors. Potency, µM (titrated, usually from 46 µM), most hits filed as inhibitors. AID 504648. A549 ARE-Fluc cells, CellTiter-Fluor viability, 18-24 h. hit rate 0.16% among 390,000
#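 A549 ARE_Fluc cells in 5% FBS OPTI-MEM were exposed to compounds in concentration-response for 18-24 h at 37 deg C. Viability was read by CellTiter-Fluor fluorescence (Ex 405/Em 525) after 30 min, before the luciferase read.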
# Nrf2 block: Nrf2 pathway inhibition; A549 ARE-Fluc reporter, luciferase luminescence, 18-24 h; Potency, µM (series often up to 46 µM), usual class: inhibitors; hit rate 2.1% among 360,000; also: nearly all actives have a fitted effect of over 60% in size
#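 A549 ARE_Fluc cells (5000/well, 5% FBS OPTI-MEM) pre-incubated 2 h, then treated with compounds 18-24 h at 37C/5% CO2 in concentration-response. CellTiter-Fluor viability read first; BugLite luciferase luminescence after 15 min at room temperature gives Nrf2 activity.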
# LDHA inh: blocks human lactate dehydrogenase A | P00338 | purified LDHA, NADH/diaphorase-resazurin fluorescence; hits give low values | activity change, % (values are at about 110 or 230 µM) | hit rate 0.15% among 480,000; in the data active = activity change below about -30%; inconclusive = mostly about -25% to -30%
#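 Resorufin fluorescence (ex540/em590), read at 0 and 20 min after diaphorase/resazurin addition, reports the NADH left after a 5 min room-temperature reaction of 2 nM human LDH5 with 0.06 mM NADH and 0.2 mM pyruvate.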
# Nrf2 ARE act: activators of Nrf2 (ARE) signaling | hit rate 0.31% among 410,000 | Potency, µM (titrated, usually from 46.1 µM), hits mostly activators | AREc32 ARE-luciferase reporter (MCF7-derived line), luminescence, 24 h; also: nearly all actives have a fitted effect of over 65% in size
#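 Cells of the AREc32 ARE-luciferase line are plated in OPTI-MEM containing 5% FBS and left overnight at 37 deg C. Compounds are pinned in, incubation continues 24 hr, and firefly luciferase signal is then measured.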
# Hits are given with their value; 0 = inactive; ? = inconclusive; - = no result given; [ ] = remark or other dose. Unless noted, calls follow the shape of the dose curve; as a rule, active = well fitted curve in the direction sought with a large enough effect; inconclusive = small, poorly fitted or top-dose-only effect, or another doubt; inactive = no such curve, though single readings can be large; an effect the other way counts as inactive or inconclusive.
SMILES,ALOX12 inh,mIDH1 inhibitor,A549 viability,Nrf2 block,LDHA inh,Nrf2 ARE act
COc1ccc(NC(=O)C23CCC(=O)N2c2ccccc2C(=O)N3)cc1Cl (stereo not given),?,-,-,-,0,-
N#CC1=C(N)C(C#N)(C#N)C(c2cccnc2)C2CC(c3ccccc3)CC=C12 (stereo not given),-,13.1µM,0,-,0,?
Cc1nn(C)c(C)c1CCC(=O)Nc1nc(C(C)C)cs1,?,-,-,-,0,-
CCC(=O)N1CCN(c2nc(-c3ccco3)c3c(c2C#N)CC(C)(C)SC3)CC1,20µM,-,-,-,0,-
CC(=O)NCC(=O)N(c1ccc(C)cc1)C1(C(=O)Nc2ccc(C)cc2)CCCCC1,?,-,-,-,0,-
CNC(=S)NNC(=O)C(Sc1ccccc1)c1ccccc1 (stereo not given),0,-,-,-,-32,-
COc1ccccc1NC(=O)c1c(C)nc2ccccc2c1C(=O)O,14.1µM,0,0,0,0,0
Cc1ccc(S(=O)(=O)SCCCSS(=O)(=O)c2ccc(C)cc2)cc1,1.8µM,0,0,0,0,0
O=C1C=CC(=O)C(C2=C3C(=O)N(CCc4ccccc4)CC(=O)N3CCC2)=C1,39.8µM,0,0,0,0,?
C#CC[N+](CC)(CC)CC#Cc1ccccc1,0,0,0,?,0,0
CC1CC(C)(C)N(C(=O)CN2C(=O)c3ccccc3C2=O)c2ccccc21 (stereo not given),0,0,0,0,0,0
COc1ccc(-c2c(NC(=O)C3CCCCC3)oc3ccccc3c2=O)cc1,0,-,-,-,0,-
O=C1NC(=S)N/C1=C/c1ccc2c(c1)OCO2,0,0,?,13µM,0,0
O=C(CSc1nc2ncccc2c(=O)n1-c1ccccc1)NC1CCCCCC1,?,-,-,-,0,-
O=C(NCc1coc(-c2cccs2)n1)c1ccc(Cl)cc1Cl,0,-,-,-,0,-
N#C/C(=C/c1cccc(C#N)c1)C(=O)c1c[nH]c2cc(F)ccc12,11µM,-,-,-,0,-
CC(C)(C)NC(=O)c1ccc2c(c1)CCCN2C(=O)c1ccc(Cl)cc1,?,-,-,-,0,-
CC(=O)Nc1ccc(-c2csc(NNC(=O)c3ccccc3)n2)cc1,0,0,?,13µM,0,0
Cc1nnc2c(Nc3cccc(O)c3)nc3ccccc3n12,0,0,0,0,0,3.16µM
CN(C)CCCSc1nc(N2CCOCC2)c2c(c1C#N)CCCC2,0.5µM,-,-,-,0,-
O=c1cc(CCl)c2ccc3ccccc3c2o1,?,-,-,-,0,-
COCCN1CCCN(C(=O)c2ccc(F)c(F)c2)c2ccccc21,45µM,-,-,-,-,-
Cc1ccc(N=C2NN=C(c3cc(C)n(CC4CCCO4)c3C)CS2)cc1C (stereo not given),35.5µM,-,-,-,0,-
COc1ccc(-c2cnc3c(NC=O)cc(-c4ccoc4)cn23)cc1OC,5µM,-,-,-,0,0
O=C(c1ccc(S(=O)(=O)Cc2cc(F)ccc2F)c([N+](=O)[O-])c1)N1CCCCC1,0,0,0,0,0,?
SMILES,ALOX12 inh,mIDH1 inhibitor,A549 viability,Nrf2 block,LDHA inh,Nrf2 ARE act
C/C(=N\NC(=O)c1cccc(N/N=C(\C)c2ccccc2)c1)c1ccccc1,?,0,0,0,0,0
Cc1nc2ccc(S(=O)(=O)CCC(=O)Nc3ccc(F)cc3C)cc2s1,22µM,0,0,0,0,0
CCCCC1=CC2=CC(=O)C(C)(OC(=O)CC)C(=O)C2=CN1CCc1ccc(Br)cc1 (stereo not given),40µM,0,0,?,0,0
CC(C(=O)Nc1ccc(F)cc1Cl)N1CCN(c2ccc(O)cc2)CC1 (stereo not given),40µM,-,-,-,0,-
FC(F)(F)c1ccc2nc([C@H]3CCN(Cc4ccc(Cl)cc4)C3)[nH]c2c1,32µM,-,-,-,-,-
FC(F)C(F)(F)Oc1cccc(Nc2nccn3c(-c4ccc5ccccc5c4)cnc23)c1,?,-,-,-,-79,0
COc1nnc(-c2ccc(C)c(S(=O)(=O)NC(C)C)c2)c2ccccc12,-,0,0,0,0,0
Cn1c(C23CC4CC(CC(C4)C2)C3)n[nH]c1=S,?,0,0,0,0,0
COC(=O)c1ccc(NC(=O)CCn2ccn3nc4c(c3c2=O)CCCC4)cc1,0,-,-,-,-,-
CC1=NN(c2ccccc2)C(=O)C1C(=O)c1ccccc1 (stereo not given),0,0,0,?,0,0
COc1cc(NC(=O)CNc2cccc(S(=O)(=O)N3CCCC3)c2)cc(OC)c1,0,0,0,?,0,0
Fc1cccc(Cl)c1/C=C/c1cnc2ccccc2n1,?,0,0,?,0,3.55µM
CC(C)Oc1cccc(C(=O)NC(=S)Nc2cccc(NC(=O)c3ccccc3Cl)c2)c1,10µM,0,0,0,0,0
CC(C)c1nc2cc(NC(=O)Cn3cnc4ccccc4c3=O)ccc2o1,?,-,-,-,0,-
CC(C)c1ccc(C(=O)Nc2ccc(-c3nn4cnnc4s3)cc2)cc1,0,-,-,-,?,-
O=c1[nH]c(/C=C/c2ccc(OC(F)F)cc2)nc2c1cnn2-c1ccccc1,0,0,0,16µM,0,0
CCN(CC)C(=S)SCC(=O)Nc1ccc(N(CC)C(C)C)cc1,0,-,-,-,0,-
COC(=O)C1=C(C)NC(=S)N(C(C)=O)C1c1ccc(OC)c(OC)c1 (stereo not given),0,0,0,15µM,0,0
CC1CCCCN1S(=O)(=O)c1ccc(NC(=O)CN2C(=O)c3ccccc3S2(=O)=O)cc1 (stereo not given),0,-,-,-,0,-
CC(C)Oc1ccc(OCCn2c(=S)[nH]c3c(N)ncnc32)cc1,45µM,0,0,0,0,0
CCCn1nc(C(=O)N2CCC(C(=O)OCC)CC2)c2ccccc2c1=O,0,-,-,-,0,-
CCSc1n[nH]c2nc3c(c(=O)n12)C(C)(CC)Cc1ccccc1-3 (stereo not given),?,-,-,-,0,-
Cc1ccc2[nH]c(C)c(/C=C/c3cc[n+](C)cc3)c2c1,?,0,0,?,0,0
COC(=O)C1=C(C)N(Cc2ccccc2)C(=S)NC1c1cccc(OC)c1 (stereo not given),32µM,-,-,-,-,-
Cc1ccc[n+](C(C)C(=O)c2ccc(-c3ccccc3)cc2)c1 (stereo not given),0,0,0,0,0,0
SMILES,ALOX12 inh,mIDH1 inhibitor,A549 viability,Nrf2 block,LDHA inh,Nrf2 ARE act
O=C(c1ccc2ccccc2c1)N1CCN(c2ccc(C(F)(F)F)cn2)CC1,0,0,0,0,0,0
c1ccc2c(c1)CCN(c1nc3ccccc3n3cnnc13)C2,?,0,0,0,0,13µM
O=C(c1ccc(F)cc1)c1ccc(N2CCCC2)cc1,32µM,0,0,?,0,0
Cc1nnc(SCC(=O)N2CCOCC2)c2ccccc12,0,0,0,9.2µM,0,?
O=C(c1ccc(N2C(=O)CCS2(=O)=O)cc1Cl)N1CCCCC1,0,-,-,-,0,-
CN(c1ccc(F)cc1)S(=O)(=O)c1ccc2[nH]cc(C(=O)O)c(=O)c2c1,0,0,0,-,-30,0

# Screening results as filed in PubChem BioAssay.
